According to PubChem BioAssay AID1210 (NMMLSC, 2008):

These molecules were tested against Estrogen receptor beta (Homo sapiens) (UniProt Q92731) (assay: ERbeta ligand binders by competition, primary screen, cell-based, Cos7 ERbeta-GFP, flow cytometry (AID 1210;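 note: 0% = DMSO vehicle wells and 100% = complete loss of labeled estradiol signal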)). Settings: fluorescent estrogen binding, at 10 µM, stronger effect = higher value;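 active = blocks over 70% of labeled estradiol binding at 10 µM, or over a set limit at 100 nM; inactive = the rest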.
Chain of Estrogen receptor beta (Homo sapiens) (Q92731 whole entry, looked up): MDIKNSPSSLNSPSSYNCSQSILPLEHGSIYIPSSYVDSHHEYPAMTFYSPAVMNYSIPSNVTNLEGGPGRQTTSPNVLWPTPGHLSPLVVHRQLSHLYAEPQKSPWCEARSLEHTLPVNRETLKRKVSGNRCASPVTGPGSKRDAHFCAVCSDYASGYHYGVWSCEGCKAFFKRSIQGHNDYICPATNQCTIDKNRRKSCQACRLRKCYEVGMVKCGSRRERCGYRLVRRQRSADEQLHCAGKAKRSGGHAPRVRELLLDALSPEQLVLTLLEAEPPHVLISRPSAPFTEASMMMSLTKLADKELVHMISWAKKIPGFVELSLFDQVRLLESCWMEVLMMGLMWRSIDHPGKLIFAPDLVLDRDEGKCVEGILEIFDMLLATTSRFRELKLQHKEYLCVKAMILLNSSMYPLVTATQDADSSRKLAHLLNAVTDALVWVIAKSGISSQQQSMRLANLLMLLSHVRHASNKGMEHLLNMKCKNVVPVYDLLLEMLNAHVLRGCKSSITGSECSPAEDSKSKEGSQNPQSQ

inhibition, inactive:
CCOc1cc2c(c([N+](=O)[O-])c1)NC(c1ccc(Cl)cc1)C1CC=CC21 (configuration not stated) 16%
CC(C)C1CC(CCNCc2ccc3c(c2)OCO3)(c2ccccc2)CCO1 (configuration not stated) 45%
CC1CCC2(C)c3[nH]c4ccccc4c3CCN2C1=O (configuration not stated) 7%
Nc1nc2c(s1)CCc1c-2cnn1-c1ccccc1 50%
O=C(O)C1Nc2c(C(=O)N3CCOCC3)cccc2C2C=CCC12 (configuration not stated) 45%
Cc1ccn2c(NCc3ccc4c(c3)OCO4)c(-c3ccc(O)cc3)nc2c1 41%
Cn1c(C(=O)Nc2ccc3c(c2)OCO3)cc2c(=O)n(C)c3ccccc3c21 42%
CC12CCCCC1(O)[N+](=O)C1=C(CCCC1)N2[O-] (configuration not stated) 0%
O=C(O)c1ccc(Cl)c2c1C1C=CCC1C(c1ccccn1)N2 (configuration not stated) 28%
Cn1c(SCC(=O)N2c3ccccc3CCc3ccccc32)nnc1-c1cc2ccccc2cc1O 19%
COc1cc([N+](=O)[O-])cc2c1NC(c1ccc(Cl)cc1)C1CC=CC21 (configuration not stated) 1%
N#Cc1c2c(c(=O)n3c1[nH]c1ccccc13)CCCC2 13%
O=C(O)c1cc(-c2ccco2)nc2ccccc12 14%
Nc1nc(-c2ccc3c(c2)NC(=O)CO3)cs1 70%
COc1ccc(Oc2ccc3c(c2)c2c4n3CCNC4CCC2)cc1 (configuration not stated) 7%
Cc1ccc(-c2nnc(-c3ccc(NC(=O)c4ccco4)cc3)o2)cc1 54%
COc1cc(C2C3C(C)N(C)C(=O)N(C)C3N(C)C(=O)N2C)ccc1O (configuration not stated) 12%
